# According to PubChem BioAssay:
# Values joined by “and” are separate entries in the source; they are usually repeats but may differ in a detail not shown here. Identical values can stand only once. Active and inactive are the calls of the source.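 Rule for the calls, unless noted: active = inhibition at or above 50% relative to wild type and mutant plate controls; inactive = inhibition below 50%.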
# What was measured:
# [1] = inhibitors of TNFa-induced NFkB p65 translocation, primary screen, imaging, HUVEC, MLSMR starter and 10KST1 sets (AID 438;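 active = inhibition above 20% together with a positive visual image hit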;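 note: compound added about 3h40 before a 20 min TNFalpha stimulation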;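 for inhibition: signal is the nuclear over cytoplasmic p65 intensity ratio per well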); conditions: HUVEC TNFa-induced p65 nuclear translocation; cell count: measured here: nuclei count (cytotoxicity indicator), at 2.08 µM; inhibition: at 2 µM, stronger effect = higher value, 0% TNFa-plus-vehicle, 100% no-TNFa wells
# [2] = inhibitors of E-selectin induction by TNFa, primary screen, imaging, HUVEC, immunofluorescence, MLSMR starter and 10KST1 sets (AID 487;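 active = visually confirmed hit in the image check and inhibition above 20%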;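 for inhibition: signal is fraction of cell area covered by stained E-selectin grains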;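 for nuclei count: 100% = median nuclei count of all wells on the same plate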); conditions: HUVEC TNFalpha-induced E-selectin immunofluorescence imaging, at 2 µM; inhibition: stronger effect = higher value; nuclei count: measured here: cell number, toxicity
# [3] = DUSP6 inhibitors restoring Erk phosphorylation by chemical complementation, primary imaging in DUSP6-transfected HeLa (AID 609;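 active = compounds giving at least 50% inhibition in the cell-based MKP-3 phosphatase rescue imaging test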;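 for inhibition: phospho-Erk level distribution per well compared with pooled transfected vehicle control wells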); conditions: HeLa MKP-3 transfected, phospho-Erk imaging KS statistic, at 10 µM, cells stimulated with TPA for 15 min
# [4] = target: Dual specificity protein phosphatase 6 (Homo sapiens) (UniProt Q16828); assay: as above; conditions: HeLa MKP-3 transfected, phospho-Erk imaging KS statistic; at 10 µM; stronger effect = higher value; cells stimulated with TPA for 15 min
# [5] = target: Voltage-gated potassium channel subunit beta-2 (Rattus norvegicus) (UniProt P62483); assay: KvBeta enzyme negative modulators, primary screen, biochemical, NADPH fluorescence (AID 622;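 active = fluorescence slope higher than the sample average by over 3 SD, cut at about -0.22 in these data, passing the limit was not always enough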;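 note: slope of raw intensity against log time taken from 70 to 1610 s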); conditions: recombinant KvBeta, 4-cyanobenzaldehyde reduction, at 10 µM, stronger effect = higher value
# [6] = target: Voltage-gated potassium channel subunit beta-2 (Rattus norvegicus) (UniProt P62483); assay: KvBeta positive modulators, primary screen, biochemical, NADPH fluorescence (AID 623;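 active = NADPH fluorescence slope more negative than the mean of all samples by about 3 SD, 99.7% confidence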;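 note: fluorescence intensity change per second fitted from 20 to 320 s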); conditions: Recombinant KvBeta, NADPH fluorescence decrease slope, 10 min; at 10 µM; stronger effect = lower value
# [7] = target: Alpha-2C adrenergic receptor (Homo sapiens) (UniProt P18825); assay: modulators of alpha2C/GIRK thallium flux, primary screen, cell-based, HEK293 alpha2C/GIRK1/2 (AID 624;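 active = fluorescence slope after compound addition differing from the mean of all screened samples at 99.7% confidence, in either direction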;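 note: slope of fluorescence ratio to pre-addition baseline per second over 15 to 24 s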); conditions: thallium flux BTC fluorescence, at 10 µM, actives lie on both sides
# [8] = inhibitors of Chlamydomonas gravitaxis, primary screen, whole organism, Chlamydomonas reinhardtii, WT vs cilia-less mutant, absorbance, 96-well (AID 463189); conditions: OD600 absorbance, 2 days, at 10 µM, stronger effect = higher value;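 note: 0% = wild type cc124 cells in DMSO and 100% = ciliumless bld1 mutant cells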
# [9] = inhibitors of Sendai virus-induced IRF3 signaling, primary screen, TLR/RLR signaling modifier project, cell-based, Sendai virus stimulus, luciferase, 10K MLSCN set (AID 602276;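 active = inhibition at or above 50% at 10 µM; inactive = inhibition below 50%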;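 note: firefly luciferase from ISG56 promoter only with Renilla not read in this screen; 0% = Sendai virus plus DMSO and 100% = medium plus DMSO without virus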); conditions: HEK293 RL24 IRF3 luciferase reporter, at 10 µM, stronger effect = higher value
# [10] = inhibitors of poly I:C-induced TLR3 signaling, primary screen, cell-based, poly I:C stimulus, luciferase, 10K MLSCN set (AID 602277;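 active = inhibition of the reporter signal at or above 50%; inactive = inhibition below 50%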); conditions: HEK293-TLR3 RL24 IRF3 luciferase reporter, at 10 µM, stronger effect = higher value
# [11] = inhibitors of mutant huntingtin aggregation, primary screen, imaging, exon1htt(103Q)mCFP cells, high-content imaging (AID 483;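 active = visual image review flags a hit and inhibition of aggregation exceeds 20%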;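 note: compound exposure lasted 3 days before fixation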;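 for nuclei count: percent of the per-plate median nuclei count of sample wells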); conditions: exon1htt(103Q)mCFP cell line, aggregate imaging, at 2 µM; inhibition of aggregation: stronger effect = higher value; nuclei count: measured here: cell count, toxicity
# [12] = inhibitors of larval lipid processing in zebrafish, primary screen, whole organism, PED6 fluorescence, gall bladder and intestine (AID 686;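 active = a full or partial loss of lipid-probe fluorescence in the fish gall bladder, intestine or both, judged by eye; inactive = no fluorescence loss, or compound toxic to the fish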;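 note: larvae 5 to 7 days old with five fish per well; signal comes from phospholipase A2 cleavage of quenched PED6 carried via bile; overnight exposure to compound and PED6 before scoring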); conditions: Zebrafish larvae PED6 lipid processing, fluorescence scoring; screened at 20 µM (by protocol)
# [13] = target: Muscarinic acetylcholine receptor M4 (Homo sapiens) (UniProt P08173); assay: compounds altering M4/GIRK thallium flux, either direction, primary screen, M4 allosteric agonist project, cell-based, HEK293 M4/GIRK, BTC-AM (AID 625;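 active = fluorescence slope after compound addition differing from the mean of all tested samples at 99.7% confidence, mostly higher but some lower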;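 note: thallium influx through GIRK channels coupled to M4 in HEK293 cells with BTC-AM dye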); conditions: at 10 µM, actives lie on both sides
# [14] = measured here: cell density z-score
# [15] = measured here: nuclear c-Myc green intensity z-score
# [16] = measured here: nuclear pErk red intensity z-score, stronger effect = higher value
# Alpha-2C adrenergic receptor (Homo sapiens), sequence (P18825 whole entry, looked up): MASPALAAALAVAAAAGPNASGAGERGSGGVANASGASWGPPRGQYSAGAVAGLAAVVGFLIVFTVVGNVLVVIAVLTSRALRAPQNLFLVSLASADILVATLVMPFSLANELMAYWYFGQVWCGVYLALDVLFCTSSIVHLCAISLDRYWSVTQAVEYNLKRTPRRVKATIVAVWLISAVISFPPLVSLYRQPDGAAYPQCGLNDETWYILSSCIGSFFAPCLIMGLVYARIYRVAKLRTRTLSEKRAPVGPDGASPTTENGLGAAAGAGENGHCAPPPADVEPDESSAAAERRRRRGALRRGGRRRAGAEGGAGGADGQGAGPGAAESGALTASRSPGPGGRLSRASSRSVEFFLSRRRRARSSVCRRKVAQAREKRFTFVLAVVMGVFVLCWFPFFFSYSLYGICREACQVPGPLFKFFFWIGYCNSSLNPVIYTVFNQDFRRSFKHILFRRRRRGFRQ
# Voltage-gated potassium channel subunit beta-2 (Rattus norvegicus), sequence (P62483 whole entry, looked up): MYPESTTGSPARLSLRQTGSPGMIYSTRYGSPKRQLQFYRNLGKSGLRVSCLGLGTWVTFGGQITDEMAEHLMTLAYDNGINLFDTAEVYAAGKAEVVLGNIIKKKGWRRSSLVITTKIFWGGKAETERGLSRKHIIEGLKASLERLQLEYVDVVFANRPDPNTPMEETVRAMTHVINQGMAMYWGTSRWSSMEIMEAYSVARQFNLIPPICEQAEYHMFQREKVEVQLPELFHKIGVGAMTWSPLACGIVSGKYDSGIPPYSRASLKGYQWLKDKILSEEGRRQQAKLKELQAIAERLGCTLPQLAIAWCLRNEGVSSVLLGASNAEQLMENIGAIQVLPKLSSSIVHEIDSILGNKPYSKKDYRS
# Dual specificity protein phosphatase 6 (Homo sapiens), sequence (Q16828 whole entry, looked up): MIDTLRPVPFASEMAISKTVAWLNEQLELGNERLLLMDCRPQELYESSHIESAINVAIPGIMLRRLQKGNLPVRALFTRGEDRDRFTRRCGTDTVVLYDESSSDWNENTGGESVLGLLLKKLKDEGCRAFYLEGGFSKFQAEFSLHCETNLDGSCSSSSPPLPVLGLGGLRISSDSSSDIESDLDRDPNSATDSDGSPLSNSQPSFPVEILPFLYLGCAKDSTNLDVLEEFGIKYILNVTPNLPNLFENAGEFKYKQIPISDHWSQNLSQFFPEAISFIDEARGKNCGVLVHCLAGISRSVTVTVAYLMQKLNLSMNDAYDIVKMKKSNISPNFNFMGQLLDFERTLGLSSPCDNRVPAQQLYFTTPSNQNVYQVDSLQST
# Muscarinic acetylcholine receptor M4 (Homo sapiens), sequence (P08173 whole entry, looked up): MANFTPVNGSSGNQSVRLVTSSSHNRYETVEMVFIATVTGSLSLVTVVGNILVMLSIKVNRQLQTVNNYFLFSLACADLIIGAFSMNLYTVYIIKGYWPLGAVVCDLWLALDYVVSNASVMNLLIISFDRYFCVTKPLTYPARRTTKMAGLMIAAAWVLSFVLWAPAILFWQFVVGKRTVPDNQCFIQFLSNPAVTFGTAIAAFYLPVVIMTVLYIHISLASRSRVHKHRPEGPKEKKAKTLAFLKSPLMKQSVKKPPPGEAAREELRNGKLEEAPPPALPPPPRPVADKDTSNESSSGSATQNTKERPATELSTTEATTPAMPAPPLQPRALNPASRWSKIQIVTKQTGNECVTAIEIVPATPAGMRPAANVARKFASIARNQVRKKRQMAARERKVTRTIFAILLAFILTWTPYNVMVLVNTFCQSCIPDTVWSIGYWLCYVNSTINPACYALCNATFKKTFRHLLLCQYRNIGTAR
Compound,cell count [1],inhibition [1],inhibition [2],nuclei count [2],"z-score [3, 14]","z-score [3, 15]","z-score [3, 16]",inhibition [4],fluorescence slope [5],NADPH fluorescence slope [6],slope [7],inhibition [8],inhibition [9],inhibition [10],inhibition of aggregation [11],nuclei count [11],outcome [12],fluorescence slope [13]
O=S(=O)(c1cccc2cnccc12)N1CCCNCC1,401,4.2% (inactive),-37.4% (inactive),120%,-0.577,0.628,-2.35,21.2% (inactive),-0.463 (inactive),-6.3e-05 (inactive),0.00448 (inactive),0.327% (inactive),18.3% (inactive),29.9% (inactive),–,–,–,–
O=c1cc(NCc2ccccc2)nc2n1CCCS2,572,-1.5% (inactive),–,–,-0.588,-0.473,-1.35,-4.7% (inactive),-0.506 (inactive),-0.000115 (inactive),0.00575 (inactive),4.05% (inactive),-14.4% (inactive),-33.9% (inactive),-16.3% (inactive),94.5%,inactive,–
Cc1nnc(SCC2=C(C(=O)O)N3C(=O)[C@@H](NC(=O)Cn4cnnn4)[C@H]3SC2)s1,628,-2.9% (inactive),-103% (inactive),125%,-0.857,0.639,1.89,-6.41% (inactive),-0.495 (inactive),-4.7e-05 (inactive),0.00463 (inactive),9.57% (inactive) and 15.2% (inactive),9.64% (inactive),21.6% (inactive),–,–,inactive,–
Cc1ccc(C2C3CN(C(C)C)CC=C3C(C#N)=C(N)C2(C#N)C#N)cc1 (centres undefined),620,0.1% (inactive),-85.5% (inactive),145%,1.72,2.35,0.446,70.4% (inactive),-0.33 (inactive),-1.4e-05 (inactive),-0.00688 (active),8.92% (inactive),22.9% (inactive),22.3% (inactive),–,99.1%,inactive,–
Cn1c(SCC(=O)N2CCOCC2)nnc1-c1cccc(NC(=O)c2ccccc2F)c1,576,-2.8% (inactive),17.5% (inactive),107%,-2.39,0.78,-0.11,1.63% (inactive),-0.578 (inactive),-5.9e-05 (inactive),–,20.3% (inactive),13.9% (inactive),22.5% (inactive),-17.6% (inactive),115%,inactive,0.00616 (inactive)
Cc1cnc(NC(=O)C2=C(O)c3ccccc3S(=O)(=O)N2C)s1,640,4.7% (inactive),-46.4% (inactive),112%,-0.158,0.936,-1.17,30.1% (inactive),-0.427 (inactive),-1.4e-05 (inactive),0.00455 (inactive),0.844% (inactive) and -7.88% (inactive),15.5% (inactive),32.8% (inactive),–,–,inactive,–
CCC(=O)O[C@@H]1CC(=O)O[C@H](C)CC=CC=C[C@@H](O)[C@H](C)C[C@H](CC=O)[C@H](O[C@H]2O[C@H](C)[C@@H](O[C@H]3C[C@@](C)(O)[C@@H](OC(=O)CC)[C@H](C)O3)[C@H](N(C)C)[C@H]2O)[C@H]1OC,725,-0.7% (inactive),-105% (inactive),120%,-0.528,-0.404,-1.92,11.3% (inactive),-0.525 (inactive),-4.8e-05 (inactive),0.00447 (inactive),66.6% (active),-13.3% (inactive),-27.4% (inactive),–,–,inactive,–
Cc1noc(NS(=O)(=O)c2ccc(N)cc2)c1C,559,-7.4% (inactive),-149% (inactive),114%,0.375,-0.266,-1.23,5.42% (inactive),-0.478 (inactive),2.4e-05 (inactive),0.00419 (inactive),-6.69% (inactive),-9.57% (inactive),-11.4% (inactive),–,–,inactive,–
Cc1cc(C)n(S(=O)(=O)Cc2ccccc2)n1,495,0.8% (inactive),-49.2% (inactive),105%,–,–,–,–,-0.531 (inactive),-1.7e-05 (inactive),0.00447 (inactive),-10% (inactive),15% (inactive),14.8% (inactive),-5.2% (inactive),100%,inactive,–
CC1(C)S[C@@H]2[C@H](NC(=O)[C@H](C(=O)O)c3ccsc3)C(=O)N2[C@H]1C(=O)O,519,-8.9% (inactive),-44% (inactive),99.7%,-1.03,-0.916,0.566,7.39% (inactive),-0.44 (inactive),-4.7e-05 (inactive),0.00461 (inactive),11.7% (inactive),12.3% (inactive),36.3% (inactive),–,–,inactive,–
Cc1ccc(N(CC2=NCCN2)c2cccc(O)c2)cc1,561 and 534,-6.5% (inactive) and 2.1% (inactive),-44.6% (inactive) and -23.4% (inactive),136% and 125%,-1.49 and -0.829,1.38 and 2.5,-0.739 and 1.17,5.79% (inactive),-0.452 (inactive) and -0.478 (inactive),-5.4e-05 (inactive) and -3.9e-05 (inactive),–,4.48% (inactive) and 1.6% (inactive) and -7.32% (inactive),0.917% (inactive) and -3.85% (inactive),21.2% (inactive) and 12.9% (inactive),-6.5% (inactive) and -10.5% (inactive),106% and 78.7%,inactive,–
CC[C@H]1OC(=O)C[C@@H](O)[C@H](C)[C@@H](O[C@@H]2O[C@H](C)C[C@H](N(C)C)[C@H]2O)[C@@H](CC=O)C[C@@H](C)C(=O)C=C[C@]2(C)O[C@H]2[C@@H]1C,610,-3.7% (inactive),-120% (inactive),116%,0.794,-0.225,-0.416,7.39% (inactive),-0.498 (inactive),-2.6e-05 (inactive),0.00472 (inactive),59.9% (active),6.6% (inactive),61.9% (active),–,–,inactive,–
CCCCc1nc2n[nH]c(N)c2c2c1CCCC2,512,-7.9% (inactive),-85.3% (inactive),124%,-0.979,1.39,0.873,3.49% (inactive),-0.447 (inactive),-0.000136 (inactive),–,10.9% (inactive),-0.43% (inactive),8.9% (inactive),-112% (inactive),2.8%,inactive,0.00605 (inactive)
COC(=O)C(NC(C)=O)(Nc1nc2ccc(S(C)(=O)=O)cc2s1)C(F)(F)F (centres undefined),473,-7.9% (inactive),-30.1% (inactive),97.4%,-0.876,0.631,0.313,7.42% (inactive),-0.51 (inactive),-1e-05 (inactive),–,-13% (inactive),-0.421% (inactive),13.8% (inactive),3.4% (inactive),102%,inactive,0.00507 (inactive)
Cn1c(Cl)cnc1C1CC(=O)c2cc(Cl)ccc2O1 (centres undefined),637,-11.8% (inactive),-161% (inactive),112%,-0.672,-0.603,-2.4,15.9% (inactive),-0.562 (inactive),-8.8e-06 (inactive),0.00554 (inactive),-12.2% (inactive),16.5% (inactive),35% (inactive),–,0.8%,inactive,–
Cc1cc(NS(=O)(=O)c2ccc(N)cc2)no1,614,2.1% (inactive),-43.4% (inactive),117%,-1.02,-0.449,1.11,-5.24% (inactive),-0.445 (inactive),-2.3e-05 (inactive),0.00461 (inactive),1.6% (inactive),19.8% (inactive),31.9% (inactive),–,–,inactive,–
C[C@H](CS)C(=O)N1CCC[C@H]1C(=O)O,555,1.6% (inactive),-80.8% (inactive),124%,0.625,-1.55,1.02,12.4% (inactive),-0.485 (inactive),-4e-05 (inactive),0.00488 (inactive),-3.81% (inactive) and 9.89% (inactive),-6.06% (inactive),12.3% (inactive),–,–,–,–
Cc1nc2c(o1)CCc1ccccc1C2O (centres undefined),606,3.6% (inactive),-16.2% (inactive),99.8%,3.05,-1.58,-1.98,15.5% (inactive),-0.523 (inactive),-4e-05 (inactive),–,19.1% (inactive),2.65% (inactive),14.8% (inactive),-5% (inactive),106%,inactive,0.00553 (inactive)
O=C(O)c1cc(=O)c2c(OCC(O)COc3cccc4oc(C(=O)O)cc(=O)c34)cccc2o1,472,-2.9% (inactive),-78.3% (inactive),106%,-1.42,1.02,-0.69,5.42% (inactive),-0.505 (inactive),-6.1e-05 (inactive),0.0051 (inactive),-9.3% (inactive),13.2% (inactive),13.9% (inactive),–,–,inactive,–
CC1(C)SC2[C@H](NC(=O)C(NC(=O)N3CCNC3=O)c3ccccc3)C(=O)N2C1C(=O)O (some centres undefined),705,-9.5% (inactive),-58.5% (inactive),117%,0.0464,-0.196,-0.885,15.3% (inactive),-0.461 (inactive),-5.2e-05 (inactive),0.00535 (inactive),6.16% (inactive),3.1% (inactive),37.2% (inactive),–,–,inactive,–
CCOC(=O)c1ccc(CC2S/C(=C(\C#N)C(C)=O)NC2=O)cc1 (centres undefined),508,-6.4% (inactive),-87.6% (inactive),145%,1.03,-0.573,0.337,13.4% (inactive),-0.384 (inactive),-4.5e-05 (inactive),–,13.1% (inactive),6.73% (inactive),-11.5% (inactive),-13.4% (inactive),100%,inactive,0.00533 (inactive)
